Assay results: PubChem BioAssay (NCATS)
Results filed as inconclusive are left out. Activity calls are given as the source filed them. The call rests on the fitted dose curve; in most records, active means well fitted inhibition curve with a large enough effect; inconclusive means small, poorly fitted or top-dose-only effect; inactive means flat fitted curve, though single readings scatter.

What was measured:
Assay in all cases: qHTS profiling for inhibitors of Plasmodium falciparum proliferation (AID 504749); further: nearly all actives have a fitted effect of over 60% in size
Conditions in all cases: P. falciparum in erythrocytes, SYBR Green DNA, 72 h; series mostly up to 12.8 µM
AA1029 = tested on: AA1029
How it was run: (§1)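 Each compound contacts P. falciparum-infected red blood cells for 72 h at 37 C; lysis buffer (Tris, EDTA, saponin, Triton X, SYBR Green I) is added and fluorescence measured next morning; values normalized to controls.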

C2A = tested on: C2A
How it was run: as §1

CP185 = tested on: CP185
How it was run: as §1

CP217 = tested on: CP217
How it was run: as §1

CP238 = tested on: CP238
How it was run: as §1

CP252 = tested on: CP252
How it was run: as §1

CP256 = tested on: CP256
How it was run: as §1

CP262 = tested on: CP262
How it was run: as §1

CP265 = tested on: CP265
How it was run: as §1

CP286 = tested on: CP286
How it was run: as §1

CP305 = tested on: CP305
How it was run: as §1

CP325 = tested on: CP325
How it was run: as §1

CP329 = tested on: CP329
How it was run: as §1

CP335 = tested on: CP335
How it was run: as §1

ECU = tested on: ECU
How it was run: as §1

FAB9 = tested on: FAB9
How it was run: as §1

HB3 = tested on: HB3
How it was run: as §1

SC27B = tested on: SC27B
How it was run: as §1

TAB109 = tested on: TAB109
How it was run: as §1

TAB165 = tested on: TAB165
How it was run: as §1

Measured: Potency

COc1c(O)cc2c(c1O)[C@@H]1O[C@@H](CO)[C@@H](O)[C@@H](O)[C@@H]1OC2=O
inactive: AA1029 | C2A | CP185 | CP217 | CP238 | CP252 | CP256 | CP262 | CP265 | CP286 | CP305 | CP325 | CP329 | CP335 | ECU | FAB9 | HB3 | SC27B | TAB109 | TAB165

CC[C@H](NC(C)C)[C@H](O)c1ccc(O)c(O)c1
inactive: AA1029 | C2A | CP185 | CP217 | CP238 | CP252 | CP256 | CP262 | CP265 | CP286 | CP305 | CP325 | CP329 | CP335 | ECU | FAB9 | HB3 | SC27B | TAB109 | TAB165

CC(=O)O[C@@H](C)C[N+](C)(C)C
inactive: AA1029 | C2A | CP185 | CP217 | CP238 | CP252 | CP256 | CP262 | CP265 | CP286 | CP305 | CP325 | CP329 | CP335 | ECU | FAB9 | HB3 | SC27B | TAB109 | TAB165

C[C@H](NCCc1ccc(O)cc1)[C@@H](O)c1ccc(O)cc1
inactive: AA1029 | C2A | CP185 | CP217 | CP238 | CP252 | CP256 | CP262 | CP265 | CP286 | CP305 | CP325 | CP329 | CP335 | ECU | FAB9 | HB3 | SC27B | TAB109 | TAB165

CCN[C@@H]1C[C@H](C)S(=O)(=O)c2sc(S(N)(=O)=O)cc21
inactive: AA1029 | C2A | CP185 | CP217 | CP238 | CP252 | CP256 | CP262 | CP265 | CP286 | CP305 | CP325 | CP329 | CP335 | ECU | FAB9 | HB3 | SC27B | TAB109 | TAB165

CC(=O)Nc1c(I)c(C(=O)N[C@H]2[C@@H](O)[C@H](O)[C@H](CO)O[C@@H]2O)c(I)c(N(C)C(C)=O)c1I
inactive: AA1029 | C2A | CP185 | CP217 | CP238 | CP252 | CP256 | CP262 | CP265 | CP286 | CP305 | CP325 | CP329 | CP335 | ECU | FAB9 | HB3 | SC27B | TAB109 | TAB165

C[n+]1ccccc1/C=N\O
inactive: AA1029 | C2A | CP185 | CP217 | CP238 | CP252 | CP256 | CP262 | CP265 | CP286 | CP305 | CP325 | CP329 | CP335 | ECU | FAB9 | HB3 | SC27B | TAB109 | TAB165

C[C@@H](CN(C)C)CN1c2ccccc2CCc2ccccc21
inactive: AA1029 | C2A | CP185 | CP217 | CP238 | CP252 | CP256 | CP262 | CP265 | CP286 | CP305 | CP325 | CP329 | CP335 | ECU | FAB9 | HB3 | SC27B | TAB109 | TAB165

CC1(C)O[C@@H]2C[C@H]3[C@H]4C[C@H](F)C5=CC(=O)C=C[C@@]5(C)[C@@H]4[C@H](O)C[C@]3(C)[C@]2(C(=O)CO)O1
inactive: AA1029 | C2A | CP185 | CP217 | CP238 | CP252 | CP256 | CP262 | CP265 | CP286 | CP305 | CP325 | CP329 | CP335 | ECU | FAB9 | HB3 | SC27B | TAB109 | TAB165

O=C(O)/C=C\c1ccc(Cn2ccnc2)cc1
inactive: AA1029 | C2A | CP185 | CP217 | CP238 | CP252 | CP256 | CP262 | CP265 | CP286 | CP305 | CP325 | CP329 | CP335 | ECU | FAB9 | HB3 | SC27B | TAB109 | TAB165

CO/N=C(/C(=O)NC1C(=O)N2C(C(=O)O)=C(CSc3nc(=O)c(O)nn3C)CSC12)c1csc(N)n1 (stereo not given)
inactive: AA1029 | C2A | CP185 | CP217 | CP238 | CP252 | CP256 | CP262 | CP265 | CP286 | CP305 | CP325 | CP329 | CP335 | ECU | FAB9 | HB3 | SC27B | TAB109 | TAB165

COc1ccc(C[C@@H]2c3cc(OC)c(OC)cc3CC[N@+]2(C)CCC(=O)OCCCCCOC(=O)CC[N@@+]2(C)CCc3cc(OC)c(OC)cc3[C@H]2Cc2ccc(OC)c(OC)c2)cc1OC
inactive: AA1029 | C2A | CP185 | CP217 | CP238 | CP252 | CP256 | CP262 | CP265 | CP286 | CP305 | CP325 | CP329 | CP335 | ECU | FAB9 | HB3 | SC27B | TAB109 | TAB165

C[N+]1(C)CCC[C@@H](OC(=O)C(O)(c2ccccc2)c2ccccc2)C1
inactive: AA1029 | C2A | CP185 | CP217 | CP238 | CP252 | CP256 | CP262 | CP265 | CP286 | CP305 | CP325 | CP329 | CP335 | ECU | FAB9 | HB3 | SC27B | TAB109 | TAB165

O=c1[nH]cnc2c1ncn2C1OC(CO)C(O)C1O (stereo not given)
inactive: AA1029 | C2A | CP185 | CP217 | CP238 | CP252 | CP256 | CP262 | CP265 | CP286 | CP305 | CP325 | CP329 | CP335 | ECU | FAB9 | HB3 | SC27B | TAB109 | TAB165

CN[C@@H]1[C@H](O[C@@H]2O[C@H](CO)[C@@H](N)[C@H](O)[C@@H]2O)O[C@H]2C[C@@H](N)[C@@H](O[C@H]3[C@@H](O)[C@H](O)[C@H](N)C[C@@H]3N)O[C@H]2[C@H]1O
inactive: AA1029 | C2A | CP185 | CP217 | CP238 | CP252 | CP256 | CP262 | CP265 | CP286 | CP305 | CP325 | CP329 | CP335 | ECU | FAB9 | HB3 | SC27B | TAB109 | TAB165

CC1(C)S[C@@H]2[C@H](NC(=O)[C@H](C(=O)O)c3ccsc3)C(=O)N2[C@H]1C(=O)O
inactive: AA1029 | C2A | CP185 | CP217 | CP238 | CP252 | CP256 | CP262 | CP265 | CP286 | CP305 | CP325 | CP329 | CP335 | ECU | FAB9 | HB3 | SC27B | TAB109 | TAB165

Cn1c(=O)c2c(ncn2C[C@@H](O)CO)n(C)c1=O
inactive: AA1029 | C2A | CP185 | CP217 | CP238 | CP252 | CP256 | CP262 | CP265 | CP286 | CP305 | CP325 | CP329 | CP335 | ECU | FAB9 | HB3 | SC27B | TAB109 | TAB165

CN[C@@H](CC(C)C)C(=O)N[C@@H]1C(=O)N[C@H](CC(N)=O)C(=O)N[C@@H]2C(=O)N[C@H]3C(=O)N[C@H](C(=O)N[C@H](C(=O)O)c4cc(O)cc(O)c4-c4cc3ccc4O)[C@H](O)c3ccc(c(Cl)c3)Oc3cc2cc(c3O[C@H]2O[C@@H](CO)[C@@H](O)[C@@H](O)[C@@H]2O[C@@H]2C[C@](C)(N)[C@H](O)[C@H](C)O2)Oc2ccc(cc2Cl)[C@@H]1O
inactive: AA1029 | C2A | CP185 | CP217 | CP238 | CP252 | CP256 | CP262 | CP265 | CP286 | CP305 | CP325 | CP329 | CP335 | ECU | FAB9 | HB3 | SC27B | TAB109 | TAB165

CCCN[C@@H](C)C(=O)Nc1ccccc1C
inactive: AA1029 | C2A | CP185 | CP217 | CP238 | CP252 | CP256 | CP262 | CP265 | CP286 | CP305 | CP325 | CP329 | CP335 | ECU | FAB9 | HB3 | SC27B | TAB109 | TAB165

CCN1C(=O)N[C@@H](c2ccccc2)C1=O
inactive: AA1029 | C2A | CP185 | CP217 | CP238 | CP252 | CP256 | CP262 | CP265 | CP286 | CP305 | CP325 | CP329 | CP335 | ECU | FAB9 | HB3 | SC27B | TAB109 | TAB165

C/C=C\C(=O)N(CC)c1ccccc1C
inactive: AA1029 | C2A | CP185 | CP217 | CP238 | CP252 | CP256 | CP262 | CP265 | CP286 | CP305 | CP325 | CP329 | CP335 | ECU | FAB9 | HB3 | SC27B | TAB109 | TAB165

CC1(C)Oc2ccc(C#N)cc2[C@H](N2CCCC2=O)[C@H]1O
inactive: AA1029 | C2A | CP185 | CP217 | CP238 | CP252 | CP256 | CP262 | CP265 | CP286 | CP305 | CP325 | CP329 | CP335 | ECU | FAB9 | HB3 | SC27B | TAB109 | TAB165
